The sequences below were run against PUM1 PUF domain R4-AMA (Homo sapiens, UniProt Q14671 828-1176, N971A;H972M;Q975A) (assay: yeast three-hybrid, YBZ-1, SC-Leu-His + 0.5 mM 3-AT, 4 days). Settings: tags: N-Gal4 AD-HA kept; label: inside an RPR1-promoter hybrid RNA with tandem MS2 sites; ssRNA.
Sequence of PUM1 PUF domain R4-AMA (Q14671 828-1176 N971A/H972M/Q975A): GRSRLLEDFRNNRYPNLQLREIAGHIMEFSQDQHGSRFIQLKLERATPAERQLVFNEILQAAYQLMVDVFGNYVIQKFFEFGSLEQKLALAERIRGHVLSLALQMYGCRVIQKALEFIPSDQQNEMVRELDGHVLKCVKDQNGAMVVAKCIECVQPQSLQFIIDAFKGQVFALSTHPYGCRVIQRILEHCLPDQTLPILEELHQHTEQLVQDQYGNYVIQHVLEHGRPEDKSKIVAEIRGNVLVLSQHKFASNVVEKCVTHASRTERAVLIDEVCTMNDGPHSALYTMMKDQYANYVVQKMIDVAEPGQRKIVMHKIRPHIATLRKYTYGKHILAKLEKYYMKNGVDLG
In short: (§1)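 Pumilio-1 PUF domain libraries, randomized (NNK) at the three base-contacting residues of each repeat, were co-expressed with matching RNA elements from a centromeric plasmid in strain YBZ-1 (LexA–MS2 coat fusion, HIS3 reporter). Transformants were plated on SC-Leu (input) and SC-Leu-His + 0.5 mM 3-AT (selection) for four days, and repeat regions were PCR-amplified and Illumina-sequenced. The interaction score is the log2 change in variant frequency from input to selection, with pseudocount 1 where absent.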
“GGCUAGAACUAGUGGAUCCCCCGGCGCCCGGCGGCUCGAGCCCGGGUAAGUGUACAUAGUCUGCAUGCCGCCGGGCGCCAUGCCUGCAGGUCGACUCUAGAAAACAUG” was tested, and the binding signal was 1.77 log2 enrichment (interaction score).
“GGCUAGAACUAGUGGAUCCCCCGGCGCCCGGCGGCUCGAGCCCGGGUAAGUGUAAAUAGUCUGCAUGCCGCCGGGCGCCAUGCCUGCAGGUCGACUCUAGAAAACAUG” was tested, and the binding signal was 2.2 log2 enrichment (interaction score).
In the case of “GGCUAGAACUAGUGGAUCCCCCGGCGCCCGGCGGCUCGAGCCCGGGUAAGUGUAUAUAGUCUGCAUGCCGCCGGGCGCCAUGCCUGCAGGUCGACUCUAGAAAACAUG”, the binding signal is reported as 2.78 log2 enrichment (interaction score).

Each sequence was assayed against PUM1 PUF domain R3-PWA (Homo sapiens, UniProt Q14671 828-1176, C935P;R936W;Q939A) in the same assay as above. Settings: tags: N-Gal4 AD-HA kept; label: inside an RPR1-promoter hybrid RNA with tandem MS2 sites; ssRNA.
Sequence of PUM1 PUF domain R3-PWA (Q14671 828-1176 C935P/R936W/Q939A): as the sequence (Q14671 828-1176 N971A/H972M/Q975A) above, with C108P, R109W, Q112A, A144N, M145H, A148Q counted along it
In short: as §1
For “GGCUAGAACUAGUGGAUCCCCCGGCGCCCGGCGGCUCGAGCCCGGGUAAGUGUAAGUAGUCUGCAUGCCGCCGGGCGCCAUGCCUGCAGGUCGACUCUAGAAAACAUG”, the binding signal was 0.42 log2 enrichment (interaction score).
With “GGCUAGAACUAGUGGAUCCCCCGGCGCCCGGCGGCUCGAGCCCGGGUAAGUGUAAAUAGUCUGCAUGCCGCCGGGCGCCAUGCCUGCAGGUCGACUCUAGAAAACAUG” the binding signal was 4.48 log2 enrichment (interaction score).
With “GGCUAGAACUAGUGGAUCCCCCGGCGCCCGGCGGCUCGAGCCCGGGUAAGUGUAAUUAGUCUGCAUGCCGCCGGGCGCCAUGCCUGCAGGUCGACUCUAGAAAACAUG” the binding signal was 2.19 log2 enrichment (interaction score).

Source: PMC8384837, “Expanding the binding specificity for RNA recognition by a PUF domain”
